Assay results from PubChem BioAssay AID1159580 (chemical genetic matrix, 2015).
Among all 5,500 compounds or so, about 2,000 (36%) were called active. About 18% were inconclusive and are not listed. Rule as the data show it: active = normalized growth mostly below about 0.91 (no sharp cut-off); inconclusive = no clear call, values can overlap the other calls; inactive = mostly above about 0.92. The list shows a part of the results.

Test: chemical genetic growth profiling, strain panel (AID 1159580);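 also: tested at 20 µM; growth read once vehicle control cultures reached saturation at 30 °C; 1 = growth at the plate median or of vehicle wells; lower values mean less growth of the strain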
Conditions: growth OD

Measured: normalized growth

COc1cc2c(cc1OC)CC(=O)OC2
active: S. cerevisiae deletion strains, locus YLR039C, strain RIC1, hits give low values 1.23 [resistant]
inactive: S. cerevisiae deletion strains, locus YAL013W, strain DEP1, hits give low values 0.985 | S. cerevisiae deletion strains, locus YBR229C, strain ROT2, hits give low values 0.984 | S. cerevisiae deletion strains, locus YCL061C, strain MRC1, hits give low values 1 | S. cerevisiae deletion strains, locus YDL101C, strain DUN1, hits give low values 0.984 | S. cerevisiae deletion strains, locus YDR150W, strain NUM1, hits give low values 0.966 | S. cerevisiae deletion strains, locus YEL061C, strain CIN8, hits give low values 1 | S. cerevisiae deletion strains, locus YGR078C, strain PAC10, hits give low values 1.01 | S. cerevisiae deletion strains, locus YHR030C, strain SLT2, hits give low values 1.06 | S. cerevisiae deletion strains, locus YHR087W, strain rtc3, hits give low values 0.997 | S. cerevisiae deletion strains, locus YJR043C, strain POL32, hits give low values 0.993 | S. cerevisiae deletion strains, locus YJR075W, strain HOC1, hits give low values 0.995 | S. cerevisiae deletion strains, locus YKL190W, strain CNB1, hits give low values 1 | S. cerevisiae deletion strains, locus YLR058C, strain SHM2 (second series), hits give low values 0.994 | S. cerevisiae deletion strains, locus YLR085C, strain ARP6, hits give low values 1.03 | S. cerevisiae deletion strains, locus YLR262C, strain YPT6, hits give low values 1.16 | S. cerevisiae deletion strains, locus YML094W, strain GIM5, hits give low values 0.999 | S. cerevisiae deletion strains, locus YMR219W, strain ESC1, hits give low values 0.971 | S. cerevisiae deletion strains, locus YMR263W, strain SAP30, hits give low values 0.994 | S. cerevisiae deletion strains, locus YNL128W, strain TEP1, hits give low values 1 | S. cerevisiae deletion strains, locus YNL153C, strain GIM3, hits give low values 1.03 | S. cerevisiae deletion strains, locus YNL298W, strain CLA4 (second series), hits give low values 1.04 | S. cerevisiae deletion strains, locus YNL322C, strain KRE1, hits give low values 0.979 | S. cerevisiae deletion strains, locus YNR030W, strain Alg12, hits give low values 1.02 | S. cerevisiae deletion strains, locus YPL055C, strain LGE1, hits give low values 0.935 | S. cerevisiae deletion strains, locus YPL241C, strain CIN2, hits give low values 1 | S. cerevisiae deletion strains, locus YPR135W, strain CTF4, hits give low values 1.04 | S. cerevisiae strains, strain wild type, hits give low values 1.01
